Measurements published in PubChem BioAssay.
The source made the active and inactive calls. Unless noted, no stated cut-off is given here; in the data, active means nuclear beta-catenin stimulation mostly above about 4.2% (no sharp cut-off); inactive means mostly below about 10%.

Legend:
[1] = stimulators of nuclear beta-catenin in C2C12, primary screen, imaging, WNT3A-conditioned medium, mouse C2C12, NPC library (AID 1117326); conditions: stronger effect = higher value; further: reference of the scale not given here
[2] = stimulators of insulin release from INS-1E, primary screen, cell-based, 5 mM glucose, NPC library (AID 1117329;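 active means compound raises insulin release from rat beta cells at 5 mM glucose, no numeric limit stated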; further: reference of the scale not given here); conditions: rat INS-1E insulin secretion, at 10 µM, stronger effect = higher value
[3] = growth inhibition of GSK3B-pretreated HCT116 cells – cell-based, CellTiter-Glo, 0.2 to 20 µM (AID 1117336;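 active means compounds lowering colon cancer cell viability after pretreatment blocking the GSK3B kinase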); conditions: HCT116 viability after GSK3B inhibitor, at 20 µM, stronger effect = higher value
[4] = inhibition of endothelial tube formation, primary screen, imaging, VEGF stimulated, CD31 staining, tube area, NPC library (AID 1117340;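 active means compound that reduces growth-factor-driven endothelial tube area in a mixed cell culture, no cutoff stated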); conditions: VEGF-stimulated ADSC/ECFC co-culture, at 10 µM, stronger effect = higher value
[5] = glucagon-like peptide 1 release enhancers, primary assay, NCI-H716 cell line, NPC library (AID 1117341;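 active means compound raises GLP1 secretion from the human gut endocrine cells, with no numeric limit stated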; further: reference of the scale not given here); conditions: NCI-H716 cells, at 10 µM, stronger effect = higher value
[6] = HCT116 colon cancer cell growth inhibition, primary screen, CellTiter-Glo luminescence, NPC library (AID 1117342;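 active means compounds that lower survival of HCT116 colon cancer cells in the luminescence readout, no numeric limit stated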); conditions: at 20 µM (top of the series)
[7] = CellTiter-Glo luminescent readout of SW480 viability loss, NPC library primary (AID 1117343;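 active means compounds that lower viability of the colon cancer cells in the luminescence readout, with no numeric limit stated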); conditions: CellTiter-Glo luminescence; at 20 µM (top of the series)
[8] = decreased DLD-1 cellular survival, CellTiter-Glo luminescent readout, NPC compound collection, primary HTS (AID 1117346;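 active means compounds that lower survival of DLD-1 colon cancer cells in the luminescence readout, no cutoff given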); conditions: DLD-1 viability, CellTiter-Glo luminescence; at 20 µM (top of the series)

COc1ccccc1N1CCN(CC(O)COc2cc(OC)c(OC)c(OC)c2)CC1 (stereo unspecified)
active: tube area decrease [4] 56.8%
0.4%: nuclear beta-catenin stimulation ([1]; stimulation, at 2 µM)
inactive: nuclear beta-catenin stimulation ([1]; at 10 µM) 0.2% | insulin secretion stimulation [2] 1.5% | viability decrease [3] 16.1% | GLP1 secretion stimulation [5] 4.5% | inhibition of viability [6] 20.9% | viability decrease (inhibition) [7] -2.1% | viability decrease (inhibition) [8] 8.5%

CCCCCCCCCCCCCCCC[N+](C)(C)CC
active: viability decrease [3] 99% | tube area decrease [4] 106% | GLP1 secretion stimulation [5] 20.2% | inhibition of viability [6] 99.1% | viability decrease (inhibition) [7] 102% | viability decrease (inhibition) [8] 101%
inactive: nuclear beta-catenin stimulation ([1]; at 10 µM) 13.3% | insulin secretion stimulation [2] 0.7%
9.2%: nuclear beta-catenin stimulation ([1]; stimulation, at 2 µM)

O=S(=O)(O)CC(S)CS (stereo unspecified)
-0.1%: nuclear beta-catenin stimulation ([1]; stimulation, at 2 µM)
inactive: nuclear beta-catenin stimulation ([1]; at 10 µM) -1% | insulin secretion stimulation [2] -3.4% | viability decrease [3] -25.4% | tube area decrease [4] -1.9% | GLP1 secretion stimulation [5] -7% | inhibition of viability [6] 4.3% | viability decrease (inhibition) [7] 3.8% | viability decrease (inhibition) [8] -6.6%

O=C(O)c1ccccc1S
inactive: nuclear beta-catenin stimulation ([1]; at 10 µM) 4.7% | insulin secretion stimulation [2] -0.1% | viability decrease [3] 1% | tube area decrease [4] 13.4% | GLP1 secretion stimulation [5] -1.4% | inhibition of viability [6] 2.1% | viability decrease (inhibition) [7] 31.6% | viability decrease (inhibition) [8] -3.4%
-1.3%: nuclear beta-catenin stimulation ([1]; stimulation, at 2 µM)

C[C@@H]1CCN(C(=O)[C@H](CCCN=C(N)N)NS(=O)(=O)c2cccc3c2NC[C@H](C)C3)[C@@H](C(=O)O)C1
-0.5%: nuclear beta-catenin stimulation ([1]; stimulation, at 2 µM)
inactive: nuclear beta-catenin stimulation ([1]; at 10 µM) 0.3% | insulin secretion stimulation [2] 1.35% | viability decrease [3] -9.7% | tube area decrease [4] -5.4% | GLP1 secretion stimulation [5] 1.4% | inhibition of viability [6] -3% | viability decrease (inhibition) [7] -23.6% | viability decrease (inhibition) [8] 0.9%

CN=C(N)NC(=O)Nc1c(C)cccc1C
inactive: nuclear beta-catenin stimulation ([1]; at 10 µM) -1.8% | insulin secretion stimulation [2] -1.2% | viability decrease [3] -12.4% | tube area decrease [4] -1.8% | GLP1 secretion stimulation [5] -0.6% | inhibition of viability [6] 11.3% | viability decrease (inhibition) [8] -0.9%
-0.4%: nuclear beta-catenin stimulation ([1]; stimulation, at 2 µM)
active: viability decrease (inhibition) [7] -1.5%

COc1cc(OC)nc(O[C@H](C(=O)O)C(OC)(c2ccccc2)c2ccccc2)n1
inactive: nuclear beta-catenin stimulation ([1]; at 10 µM) 2.7% | insulin secretion stimulation [2] 1% | viability decrease [3] 1.1% | tube area decrease [4] -16.9% | GLP1 secretion stimulation [5] 3.3% | inhibition of viability [6] 1.2% | viability decrease (inhibition) [7] 6.1% | viability decrease (inhibition) [8] 2.4%
-0.4%: nuclear beta-catenin stimulation ([1]; stimulation, at 2 µM)

COc1ccc(/C(C)=C/C(=O)O)c(OC)c1
inactive: nuclear beta-catenin stimulation ([1]; at 10 µM) 1.2% | insulin secretion stimulation [2] -0.4% | viability decrease [3] 10.1% | tube area decrease [4] -9.3% | GLP1 secretion stimulation [5] 1.3% | inhibition of viability [6] -0.3% | viability decrease (inhibition) [7] -19.9% | viability decrease (inhibition) [8] -10.1%
0.1%: nuclear beta-catenin stimulation ([1]; stimulation, at 2 µM)

NS(=O)(=O)c1ccc(N2CCCCS2(=O)=O)cc1
-0.6%: nuclear beta-catenin stimulation ([1]; stimulation, at 2 µM)
inactive: nuclear beta-catenin stimulation ([1]; at 10 µM) 0.5% | insulin secretion stimulation [2] -0.3% | viability decrease [3] -15.7% | tube area decrease [4] 5.1% | GLP1 secretion stimulation [5] -1.7% | inhibition of viability [6] -8.93% | viability decrease (inhibition) [7] 29% | viability decrease (inhibition) [8] -6.9%

CC(=O)SCC(CC(=O)c1ccc(C)cc1)C(=O)O (stereo unspecified)
-0.4%: nuclear beta-catenin stimulation ([1]; stimulation, at 2 µM)
inactive: nuclear beta-catenin stimulation ([1]; at 10 µM) 0.5% | insulin secretion stimulation [2] 2.9% | viability decrease [3] -5.5% | tube area decrease [4] -18.7% | GLP1 secretion stimulation [5] 1.4% | inhibition of viability [6] -12.2% | viability decrease (inhibition) [7] -19.1% | viability decrease (inhibition) [8] -15.2%

CNC(=O)CN(CCN(CCN(CC(=O)[O-])CC(=O)NC)CC(=O)[O-])CC(=O)[O-].O.[Gd+3]
-0.1%: nuclear beta-catenin stimulation ([1]; stimulation, at 2 µM)
inactive: nuclear beta-catenin stimulation ([1]; at 10 µM) 1.4% | insulin secretion stimulation [2] 0.2% | viability decrease [3] 38.3% | tube area decrease [4] 18.9% | GLP1 secretion stimulation [5] -4.4% | inhibition of viability [6] 25.4% | viability decrease (inhibition) [7] 30.9% | viability decrease (inhibition) [8] 3.8%

O=c1[nH]c(=O)n([C@H]2O[C@H](CO)[C@@H](O)[C@@H]2O)cc1/C=C\Br
-0.6%: nuclear beta-catenin stimulation ([1]; stimulation, at 2 µM)
inactive: nuclear beta-catenin stimulation ([1]; at 10 µM) 0.8% | insulin secretion stimulation [2] 3.5% | viability decrease [3] -12.2% | tube area decrease [4] -20.7% | GLP1 secretion stimulation [5] 1.5% | inhibition of viability [6] -27.5% | viability decrease (inhibition) [7] -23.9% | viability decrease (inhibition) [8] 2.6%

CC(O)COc1ccccc1 (stereo unspecified)
inactive: nuclear beta-catenin stimulation ([1]; at 10 µM) -0.1% | insulin secretion stimulation [2] -0.2% | viability decrease [3] -28.5% | tube area decrease [4] 11.1% | GLP1 secretion stimulation [5] 0.5% | inhibition of viability [6] -11.1% | viability decrease (inhibition) [7] -146% | viability decrease (inhibition) [8] -19.2%
1.5%: nuclear beta-catenin stimulation ([1]; stimulation, at 2 µM)

CC(=O)OC[C@H]1O[C@@](COC(C)=O)(O[C@H]2O[C@H](COC(C)=O)[C@@H](OC(C)=O)[C@H](OC(C)=O)[C@H]2OC(C)=O)[C@@H](OC(C)=O)[C@@H]1OC(C)=O
-0.8%: nuclear beta-catenin stimulation ([1]; stimulation, at 2 µM)
inactive: nuclear beta-catenin stimulation ([1]; at 10 µM) 0.3% | insulin secretion stimulation [2] -0.2% | viability decrease [3] -1% | tube area decrease [4] 0.8% | GLP1 secretion stimulation [5] -0.5% | inhibition of viability [6] 3.93% | viability decrease (inhibition) [7] 16.6% | viability decrease (inhibition) [8] -8%
